A549 viability = A549 cytotoxicity, counter-screen for Nrf2 inhibitors; A549 ARE-Fluc cells, CellTiter-Fluor viability, 18-24 h; Potency, µM (series often up to 46 µM), for the others: at the top dose activity change, negative = cytotoxicity, usual class: inhibitors; 390,000 tested, 0.16% active; AID 504648; further: on the % scale 0 is the no-effect control and ±100 the full control effect
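A549 ARE_Fluc cells in 5% FBS OPTI-MEM were exposed to compounds in concentration-response for 18-24 h at 37 deg C. Viability was read by CellTiter-Fluor fluorescence (Ex 405/Em 525) after 30 min, before the luciferase read.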
S2 tox = reduces viability in counter-screen for ATXN expression inhibitors. AID 651635. Potency, µM (highest dose often 56.7 µM), usual class: cytotoxic. 400,000 tested, 0.49% active. S2 cells (HEK-293 line with an ATXN2-luciferase reporter) viability, CellTiter-Fluor protease fluorescence, 24 h; further: nearly all actives have a fitted effect of over 40% in size
Nrf2 block = Nrf2 pathway inhibition; A549 ARE-Fluc reporter, luciferase luminescence, 18-24 h; Potency, µM (top dose mostly 46 µM), for inactives: top-dose activity change, negative = inhibition, hits mostly inhibitors; 360,000 tested, 2.1% active; AID 504444; further: on the % scale 0 is the no-effect control and ±100 the full control effect; nearly all actives have a fitted effect of over 60% in size
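A549 ARE_Fluc cells, 5000/well, 5% FBS OPTI-MEM; compounds in dose-response, 18-24 h at 37 °C/5% CO2; CellTiter-Fluor viability read (Ex 405/Em 525), then BugLite luciferase luminescence = Nrf2 activity.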
TGFb inhibitor = TGF-b pathway inhibition; HepG2 CAGA-GFP TGF-b/SMAD3 reporter, GFP fluorescence, 18 h; TGF-beta stimulated, 500 pg/mL final; Potency, µM (doses to about 46.1 µM), for inactives: at the highest dose activity, negative = inhibition, usual class: inhibitors; 410,000 tested, 1.2% active; further: on the % scale 0 is the no-effect control and ±100 the full control effect; nearly all actives have a fitted effect of over 65% in size
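Read-out: total well GFP (ex488/em500-530) summed from mean per-cell fluorescence. Cells: HEPG2 CAGA-GFP, 1% FBS DMEM, 18 h at 37 degrees C with 500 pg/mL final TGF-beta. Unstimulated wells served as the full-inhibition control; stimulated DMSO wells = 0%.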
HepG2 tox = HepG2 cytotoxicity, counter-screen for TGF-b inhibitors. Potency, µM (top dose mostly 46.1 µM), for the others: at the highest dose activity change, negative = cytotoxicity, hits mostly cytotoxic. 410,000 tested, 0.76% active. HepG2 CAGA-GFP viability, ATP luminescence, 18 h
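HepG2 CAGA-GFP cells (1000/well, DMEM with 1% FBS) received compound, then TGF-beta at 500 pg/mL final, and were incubated 18 hours at 37 degrees C. Viability was read by CellTiter-Glo luminescence. Media-only wells were set as complete cell-killing and DMSO as no toxicity.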
ATXN2 expr inh = reduces ATXN2 reporter expression in HEK-293 cells | HEK-293 ATXN2-luciferase reporter, luminescence, 24 h | Potency, µM (doses to about 57 µM), inactives show at the highest dose activity change, negative = inhibition, actives largely listed as inhibitors | 360,000 tested, 0.72% active; further: on the % scale 0 is the no-effect control and ±100 the full control effect; nearly all actives have a fitted effect of over 55% in size
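ATXN2-luciferase reporter cells (luciferase flanked by upstream and downstream ATXN2 gene portions) were treated 24 h at 37 °C with compounds at up to 57 uM. SteadyGlo luminescence gave expression; GF-AFC fluorescence gave viability.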
* marks the source's active call; other numbers are inactive results; i = inactive; ? = inconclusive; . = not tested or not shown; ! = not active in a repeat. This is a sample that favours compounds with a hit; in the whole collection about 3.8% have one here. The call rests on the fitted dose curve; in most records, active means well fitted curve in the direction sought with a large enough effect; inconclusive means small, poorly fitted or top-dose-only effect, or another doubt; inactive means no such curve, though single readings can be large; an effect the other way counts as inactive or inconclusive. Potency means the concentration at half of the fitted maximal effect.

SMILES	A549 viability	S2 tox	Nrf2 block	TGFb inhibitor	HepG2 tox	ATXN2 expr inh
CCc1ccc(CNCc2c(C(=O)O)n(Cc3ccc(C)cc3)c3cc(C)ccc23)cc1	?	.	?	15.8µM*	17.8µM*	-9.7%
Cn1c2ccccc2n2c(=O)c(Cl)c(-c3ccccc3)c(C#N)c12	-14.0%	i	5.7%	3.5%	-17.3%	3.5%
Cc1cccc(CN2CC34C=CC(CC3S2(=O)=O)O4)c1 (stereo unspecified)	-2.1%	.	21.1%	1.5%	2.6%	.
COc1ccc(CNC(=O)c2[nH]c(C(F)(F)F)nc2-c2ccccc2)cc1OC	.	i	.	-10.4%	-11.7%	1.1%
C[C@@H]1CCCCCCCCC(=O)OCCN[C@H](C)CCCCCCCCC(=O)OCCN[C@H](C)CCCCCCCCC(=O)OCCN1	-9.5%	20µM*	4.4%	15.8µM*	-63.8%	?
C[n+]1c2n(c3ccccc31)N=C(c1ccc(Cl)cc1)CS2	.	i	?	0.0%	-12.9%	?
O=C(c1ccc2c(=O)n3c(nc2c1)CCCCC3)N1CCN(C(c2ccccc2)c2ccccc2)CC1	-16.7%	?	20.6µM*	?	5.1%	-31.7%
C=CCc1cccc(/C=N/NC(=O)CNc2ccccc2OC)c1O	?	i	?	12.6µM*	-24.1%	?
c1ccc(Cc2nnc(Sc3ccccc3)c3ccccc23)cc1	7.7%	i	?	?	20µM*	-38.3%
Cc1c(NC(=O)CCCCCN2C(=O)c3ccccc3C2=O)c(=O)n(-c2ccccc2)n1C	11.7%	i	-19.7%	-27.4%	-2.6%	0.0%
CCN1/C(=C/c2ccc3ccccc3[n+]2CCCS(=O)(=O)[O-])C=Cc2cc(C)ccc21	?	17.8µM*	-18.6%	-21.1%	-15.4%	-15.9%
Cc1ccccc1-c1nnn(Cc2cccc(S(=O)(=O)N3CCOCC3)c2)n1	14.6%	i	?	-20.6%	-24.2%	.
CCCCN(Cc1cccs1)S(=O)(=O)c1cc(-c2cc(C)no2)ccc1C	-0.2%	.	-4.9%	-8.0%	-12.6%	.
CC(OC(=O)c1nc(Cl)ccc1Cl)C(=O)Nc1ccc2c(c1)OCCO2 (stereo unspecified)	0.1%	i	0.2%	3.7%	4.1%	6.2%
Cc1cccc(NC(=O)C2CCCN(S(=O)(=O)c3cccc4cccnc34)C2)c1 (stereo unspecified)	-9.7%	?	?	-1.7%	-10.3%	-31.9%
CCOP(=O)(OCC)c1nc(-c2ccc(Cl)cc2Cl)oc1N1CCCCC1	?	i	20.6µM*	?	7.7%	-30.7%
COc1cccc(-n2nc(C#N)c(Cl)cc2=O)c1	?	31.6µM*	?	6.31µM*	17.8µM*	22.4µM*
COc1ccc(OC)c(CNCc2c(C(=O)O)n(Cc3cccc(F)c3)c3cc(OC)ccc23)c1	-23.6%	?	-10.1%	0.6%	-0.1%	16.4%
CC(C)NC(=O)Nc1ccc2c(c1)C(=O)N([C@H](C)CO)C[C@H](C)[C@@H](CN(C)C(=O)NC(C)C)O2	-0.2%	i	-1.8%	12.2%	3.9%	6.0%
Cc1cc(N)c2cc(NC(=O)/C=C/c3ccccc3Cl)ccc2n1	9.9%	8.91µM*	3.5%	7.08µM*	7.08µM*	.
CCC(/C=C1\Sc2ccc(OC)cc2N1CC)=C\c1sc2ccc(OC)cc2[n+]1CCCS(=O)(=O)[O-]	?	22.4µM*	10.3µM*	-14.8%	-3.6%	?
Cc1cc(CC(C)CC(C)(C)C)n(O)c(=O)c1 (stereo unspecified)	.	.	.	5.62µM*	-12.4%	.
CCOc1ccc(CCNC(=O)C2CCCN(c3ncnc4c3nc3n4CCCCC3)C2)cc1 (stereo unspecified)	0.4%	i	?	3.1%	-8.1%	-3.7%
COC(=O)C1=C(C(=O)OC)[C@]2([C@H]3CCCCN[C@@H](Cc4ccccc4)C(=O)N3Cc3ccccc3)C=C[C@H]1O2	-5.0%	i	23.1µM*	?	2.3%	-28.8%
Cc1ccc(/C=C2\SC(=S)N(CCC(=O)N3CCOCC3)C2=O)cc1	-12.9%	i	?	-1.3%	-22.8%	36.4%
SMILES	A549 viability	S2 tox	Nrf2 block	TGFb inhibitor	HepG2 tox	ATXN2 expr inh
CCc1ccc(CNc2ccc(O)cc2)cc1	-17.9%	i	?	8.91µM*	12.6µM*	-12.0%
CC(C)CC(=O)Nc1cccc(-c2nc3ccccc3[nH]2)c1	-1.4%	?	5.2%	-13.9%	-14.7%	7.1%
Oc1ccc(NCc2ccc(OCc3ccccc3Cl)cc2)cc1	?	.	?	5.01µM*	7.08µM*	?
CC1CN(S(=O)(=O)c2cc(C(=O)NCc3ccncc3)ccc2Cl)CC(C)O1 (stereo unspecified)	-1.2%	i	-5.4%	3.2%	-1.3%	-2.6%
O=C(CCCOc1ccc(Br)cc1)Nc1ccc(S(=O)(=O)N2CCOCC2)cc1	0.8%	i	14.6µM*	7.4%	2.7%	?
Cc1[nH]c2ccccc2c1/C=N/NC(=S)NC(C)C	?	i	14.6µM*	3.6%	-14.5%	-12.8%
CCc1nc2ccc(C(=O)N3CCN(S(=O)(=O)CC)CC3)cn2c1N(CCC(C)C)CCN(C)C	.	i	.	3.6%	-19.8%	-1.2%
COC(=O)c1ccc2nc(NC(=O)CCS(=O)(=O)c3ccccc3)sc2c1	0.3%	i	12.3%	?	2.2%	16.3%
COc1ccc(F)cc1-c1cc(NC=O)c2ncc(-c3cccc(C(F)(F)F)c3)n2c1	.	?	.	?	12.6µM*	-34.3%
CC(NC(=O)c1ccc(Cl)c(Cl)c1)c1ccc(-c2ccccc2)cc1 (stereo unspecified)	-6.0%	i	-16.5%	22.5%	12.9%	.
CC1CCc2nc3ccc(S(=O)(=O)N4CCC(C(=O)NC(C)c5ccccc5)CC4)cc3c(C(=O)O)c2C1 (stereo unspecified)	12.3%	i	16.0%	-3.0%	1.2%	5.3%
CC(C)Cn1cnc2c(N)nc3ccccc3c21	-3.0%	i	10.1%	13.3%	-2.0%	21.7µM*!
CCC(=NCCc1c(C)[nH]c2ccc(OC(F)(F)F)cc12)C1=C(O)CC(c2ccccc2)CC1=O (stereo unspecified)	?	?	20.6µM*	?	-10.0%	-27.7%
Cc1ccc(NC2CCCN(C(=O)c3cc4ncccn4n3)C2)cc1C (stereo unspecified)	-12.8%	i	-7.1%	2.7%	-4.7%	2.3%
O=C(c1ccc(COc2ccc3ccccc3c2)o1)N1N=C(C(F)F)CC1(O)C(F)F (stereo unspecified)	?	i	0.8%	11.2µM*	-108.3%	-25.9%
CC(=O)Nc1ccccc1N(CC(O)Cn1c2ccccc2c2ccccc21)S(=O)(=O)c1ccc(C)cc1 (stereo unspecified)	-22.1%	i	25.9µM*	?	-20.5%	?
C/C(=N\NC(=O)C(C)Oc1ccc([N+](=O)[O-])cc1)c1ccccn1 (stereo unspecified)	?	7.08µM*	6.51µM*	?	-26.1%	?
Cc1ccccc1NC(=O)c1nc(S(=O)(=O)Cc2ccccc2F)ncc1Cl	.	.	.	4.47µM*	5.62µM*	.

Source: PubChem (National Center for Advancing Translational Sciences (NCATS))
